# Reference: PubChem BioAssay AID588726 (The Scripps Research Institute Molecular Screening Center, 2011)
# In all, about 360,000 compounds went through this assay and about 8,200 (2.3%) were called active. The sample holds actives, similar compounds and a random draw of the others, so the mix is not that of the screen. Unmarked numbers belong to inactive results. No stated cut-off is given here; in the data, active means inhibition above about 27%; inactive means the rest.
# Molecular target: Fructose-bisphosphate aldolase (Mycobacterium tuberculosis (strain ATCC 25618 / H37Rv)) (UniProt P9WQA3)
# Sequence (P9WQA3 whole entry, looked up): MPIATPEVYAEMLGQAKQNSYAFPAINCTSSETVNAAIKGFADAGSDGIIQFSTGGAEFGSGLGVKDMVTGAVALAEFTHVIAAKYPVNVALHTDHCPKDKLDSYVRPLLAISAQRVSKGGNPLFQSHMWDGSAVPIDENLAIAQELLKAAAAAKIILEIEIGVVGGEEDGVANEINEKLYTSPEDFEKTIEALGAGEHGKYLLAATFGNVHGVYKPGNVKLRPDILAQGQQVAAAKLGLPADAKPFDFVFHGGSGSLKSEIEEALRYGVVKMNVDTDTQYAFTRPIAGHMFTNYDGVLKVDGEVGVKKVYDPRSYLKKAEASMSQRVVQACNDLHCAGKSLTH
# Assay: M. tuberculosis aldolase activity blockers – biochemical, fluorescence, strain H37Rv, primary screen (AID 588726);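 further: 0% = vehicle and 100% = reference inhibitor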
# Settings: purified M. tuberculosis FBA, fluorescence read-out, at 1 µM, stronger effect = higher value
row,SMILES,inhibition
1,CN(C(=O)C1CCOC1)c1nnc(-c2cccnc2)s1 (centres undefined),-7.08%
2,O=S(=O)(/C=C/c1ccccc1)NCCc1ccccn1,1.96%
3,COc1ccc2c(C)cc(SCC(=O)NCC3CCCO3)nc2c1 (centres undefined),4.79%
4,O=C(O)CSc1nccn1-c1cccc(Cl)c1,3.31%
5,O=C(c1ccc(Cl)cc1)N1N=C(c2ccccn2)CC1(O)C(F)(F)F (centres undefined),4.39%
6,COc1cc(OC)cc(-c2c(-c3ccc(F)cc3)c3cc(-c4ccc5cc[nH]c5c4)ccc3n2C)c1,26.4%
7,CCOC(=O)N1CCC(NC(=O)Cc2cn(C)c3ccccc23)CC1,11%
8,CC(C(=O)N1CCN(c2ccccc2F)CC1)c1ccc([N+](=O)[O-])cc1 (centres undefined),-0.87%
9,CC(C)(C)C(=O)CSc1nc2ccccc2o1,2.23%
10,CN(CCc1ccccn1)C(=O)c1ccc(OC2CCN(Cc3ccccn3)CC2)cc1,3.08%
11,CCCC(C(=O)NCc1ccco1)N(C(=O)CNS(=O)(=O)c1ccccc1)C1CCCC1 (centres undefined),0.18%
12,O=C1NC2(CCCCC2)N=C1c1ccccc1,1.74%
13,Cc1cc(C)cc(OCC(=O)OCC(=O)NC2CCCC2)c1,-0.07%
14,O=C(CN(C(=O)c1nsc(Cl)c1Cl)c1cccc(F)c1)NC1CCCC1,0.07%
15,Cc1ccc(NC(=O)CSc2nnc(CNC(=O)c3ccccc3F)o2)cc1,0.75%
16,O=C(NCc1ccco1)c1ccc([N+](=O)[O-])cc1Cl,3.22%
17,CC(=O)c1nn(-c2ccccc2)c(=Nc2ccccc2)cc1C,2.4%
18,CCOC(=O)c1cnc2sccn2c1=O,20.1%
19,CCCc1cc(=O)oc2c(C)c(OC(C)C(=O)NCC(O)c3ccccc3)ccc12 (centres undefined),18.1%
20,O=C(c1ccccc1[N+](=O)[O-])N1CCC2(CC1)OCCO2,0.71%
21,CC(=O)N1CCN(C(=O)c2cc(-c3ccc(Cl)s3)nc3ccccc23)CC1,83.4% (active)
22,CCCN1CCN(C(=O)Cn2ncc3ccccc32)CC1,2.25%
23,CN(C)CCCNC(=O)c1ccc2[nH]c3ccccc3c2c1,34.9% (active)
24,CN(C)S(=O)(=O)c1ccc(N/C=C(\[N+](=O)[O-])S(=O)(=O)c2ccccc2)cc1,57.2% (active)

row,SMILES,inhibition
1,Cn1nnnc1-c1cc(Cl)cc(Cl)c1,-1.41%
2,Cc1ccc(S(=O)(=O)Nc2nc(N)n(-c3ccccc3)n2)cc1,-1.75%
3,O=C(CN(C(=O)c1csnn1)c1cccc(Cl)c1)NC1CCCC1,2.14%
4,Cc1occc(=O)c1OCc1c(Cl)cccc1Cl,2.61%
5,COc1ccc2c(c1)c1nc3n(c(=O)c1n2CC(=O)Nc1ccccc1)CCS3,8.41%
6,Cc1ccc(NC(=O)C(CC(=O)O)C2CCCO2)c(C)c1 (centres undefined),2.55%
7,CCC(C)(C(=O)NC1CCCC1)N(C(=O)CNC(C)=O)c1ccc(C)cc1 (centres undefined),1.41%
8,Cc1nn(C)c(C)c1S(=O)(=O)N1CCc2ccccc21,6.1%
9,CCOC(=O)N1CCC(NC(=O)Cn2cc3c(n2)CCCCC3)CC1,3.04%
10,CC1(C(=O)Nc2cccc3c2CCCC3)CCN1C(=O)CCc1ccc(Cl)cc1Cl (centres undefined),0%
11,CC/C(=N\NC(=O)c1c(C)nc2ccccn12)c1ccc(Cl)cc1,1.77%
12,CC(C)(C)C(=O)CSc1ccc(S(=O)(=O)N2CCCC2)cn1,1.92%
13,NC(=S)NN=Cc1ccc(OC(=O)COc2cc(Cl)c(Cl)cc2Cl)cn1,4.26%
14,Nn1c(SCC(=O)NC(=O)NC2CCCC2)nnc1-c1ccccc1F,0.25%
15,CSc1nnc(-c2ccncc2)n1CCCN1CCCC1=O,0.93%
16,Cc1nn2c(c1-c1ccccc1)N=C(c1ccco1)CC2c1ccccc1 (centres undefined),-3.5%
17,COc1ccc2[nH]c3ccc(OC)cc3c2c1,28.3% (active)
18,CC(C)=NN1C(=O)c2ccccc2NC1(C)C,36.7% (active)
19,CC(C)Cc1nnc(N)s1,0.9%
20,CCc1ccc(OCC(=O)OCC(=O)c2c(N)n(C)c(=O)n(C)c2=O)cc1,3.53%
21,COc1cc(OC)cc(C(=O)N[C@H](C(=O)Nc2nc3ccccc3[nH]2)C(C)C)c1,-0.55%
22,CC1CCc2c(c3ccccc3[nH]c2=O)O1 (centres undefined),-0.34%
23,CC1(C)CC(=O)C=C(c2ccc(COC(=O)c3cc(F)cc(F)c3)cc2)C1=O,-0.96%
24,C#CCNC(=O)C1=C[C@@H](c2ccccc2)[C@H](CCCO)[C@@H](OCC)O1,0.54%

row,SMILES,inhibition
1,Cc1nn(-c2ccccc2)c2c1C(c1cccc([N+](=O)[O-])c1)N(c1ccccc1)C(=O)N2 (centres undefined),-3.95%
2,COc1ccc(C2CC(c3cccs3)=NN2c2nc(C)c(C(C)=O)s2)cc1OC (centres undefined),16.3%
3,CCCc1cc(=O)oc2c(C)c(OCC(=O)N3CCC(C(=O)O)CC3)ccc12,44.1% (active)
4,CCNC(=S)N(CCN(CC)CC)Cc1cc2cc3c(cc2[nH]c1=O)OCCO3,22%
5,N#CC1(NC(=O)COc2ccc3oc4ccccc4c3c2)CCCCC1,-0.49%
6,COc1cc(Br)cc(/C=N/c2ncn[nH]2)c1O,-0.39%
7,Oc1ccccc1C1=NN(c2ccccc2)C(c2ccccc2)C1 (centres undefined),72.4% (active)
8,N#CC1(Nc2ccc3c4c(cccc24)CC3)CCCCC1,48% (active)
9,CCOC(=O)C(CC)/C(C)=N\NC(=O)c1cccc(C)c1 (centres undefined),2.1%
10,CN(C(=O)CSc1nnnn1-c1ccccc1)C1CCCCC1,5.06%
11,CN(C(=O)COc1ccccc1)c1nnc(-c2ccncc2)s1,53.2% (active)
12,COc1cccc2cc(C(=O)N(C)C)c(=O)oc12,-1.37%
13,CC(C)(C)NS(=O)(=O)NC(=O)C1=C(N2CCCC2)COC1=O,-4.63%
14,C=CCC(CC=C)(C(N)=O)c1ccccc1,-1.04%
15,CCc1ccc(-c2cc(C(=O)NCc3ccco3)c3ccccc3n2)s1,54.1% (active)
16,COc1ccccc1C(=O)Nc1cccc(C(=O)N2CCOCC2)c1,3.07%
17,O=C(O)Cc1sc(-c2ccc(C(=O)O)cc2)nc1-c1ccccc1,37% (active)
18,O=c1[nH]cccc1-c1nc2ccccc2n1Cc1ccc(Cl)cc1,187% (active)
19,CCOc1ccc(NC(=O)COc2ccc(C(=O)NC3CCCc4ccccc43)cc2OC)cc1 (centres undefined),3.93%
20,CC(C)(C)NS(=O)(=O)c1ccc(NC(=O)C2CCCO2)cc1 (centres undefined),0.12%
21,Cc1cccc(C(=O)NC(=S)N2CCN(c3ccc([N+](=O)[O-])cc3)CC2)c1,-0.47%
22,Cc1cc(NCc2ccco2)n2c(nc3ccccc32)c1C#N,162% (active)
23,COc1ccc(C(=O)Cn2nnc(-c3ccc(N4CCOCC4)cc3)n2)cc1OC,-1.43%
24,CSCC[C@H](NC(=O)NC1CCCC1)C(=O)O,-1.95%

row,SMILES,inhibition
1,FC(F)(F)c1ccc(-c2cccc3c2C2CC3CCN2Cc2ccccc2)cc1 (centres undefined),4.42%
2,CCN(CC)CCCNC(=S)N(CCO)Cc1cc2cc3c(cc2[nH]c1=O)OCO3,13.2%
3,CCc1nc(N2CCN(C(C)=O)CC2)c2c3c(sc2n1)CCCC3,-1.16%
4,CC(Oc1cc2oc(=O)c3c(c2cc1Cl)CCCC3)C(=O)NCc1ccncc1 (centres undefined),26.1%
5,CC(C)c1cc(NCc2ccccn2)n2c(nc3ccccc32)c1C#N,17.6%
6,NC(=O)CSc1nnc(-c2cccc(S(=O)(=O)N3CCOCC3)c2)o1,-1.59%
7,O=C(COC(=O)CC1CC2CCC1C2)NC(=O)NC1CCCC1 (centres undefined),-0.01%
8,COc1ccc2c(c1)CC[C@@H]1[C@@H]2CC[C@]2(C)C(=O)CC[C@@H]12,0.88%
9,Cc1cc(C(=O)N2CCC(C(=O)O)CC2)c(C(F)(F)F)o1,-0.52%
10,COc1ccc(C)cc1S(=O)(=O)NCCc1ccccc1,-6.6%
11,CCNC(=S)N(CCN(CC)CC)Cc1cc2cc3c(cc2[nH]c1=O)OCO3,32.3% (active)
12,CN(CCC1CCOCC1)C(=O)CC1C(=O)NCCN1Cc1cccc(F)c1 (centres undefined),5.7%
13,CC(=O)c1ccc(NC(=O)CSc2nc3ccccc3c(=O)n2CCCN2CCOCC2)cc1,-0.35%
14,CNc1nc(-c2ccccc2)cc(-c2ccccc2)n1,29.2% (active)
15,Cc1ccc(S(=O)(=O)c2c(N)n(C)c3nc4ccccc4nc23)cc1,195% (active)
16,COCCNc1nc(-n2nc(C)cc2C)nc2sc3c(c12)CCCC3,35.2% (active)
17,O=C(CCCN1C(=O)c2cccc3cccc(c23)C1=O)N1CCN(Cc2ccc3c(c2)OCO3)CC1,10.2%
18,Cc1ccc(S(=O)(=O)NCc2ccc(C(=O)NC3CCC(C)CC3)cc2)cc1 (centres undefined),-7.12%
19,Cc1cc(C)c2nc3nc(C)cc(C)c3c(N)c2c1,42.9% (active)
20,COc1ccc(OC)c(NC(=O)C2CCCN2S(=O)(=O)c2ccc3c(c2)CC(C)N3C(C)=O)c1 (centres undefined),-1.84%
21,O=C(COc1ccc2oc3c(c2c1)CCCC3)Nc1ccccn1,1.77%
22,CN(C(=O)CSc1nnc(-c2c[nH]c3ccccc23)o1)C1CCS(=O)(=O)C1 (centres undefined),0.37%
